Laboratory results: PubChem BioAssay AID1159580 (chemical genetic matrix, 2015)
Hit rate of the full screen: of about 5,500 compounds, about 2,000 (36%) were called active. Not shown: some 18% with an inconclusive outcome. Cut-off read from the data, not from the text of the source: active = normalized growth mostly below about 0.91 (no sharp cut-off); inconclusive = no clear call, values can overlap the other calls; inactive = mostly above about 0.92. The list shows a part of the results.

Assay: chemical genetic growth profiling, strain panel (AID 1159580);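 note: tested at 20 µM; growth read once vehicle control cultures reached saturation at 30 °C; 1 = growth at the plate median or of vehicle wells; lower values mean less growth of the strain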
Conditions: growth OD

Measured: normalized growth

C[C@@H]1CC[C@H]2C(C)(C)C3CC12CC[C@@]3(C)O (some centres not stated)
inactive: S. cerevisiae deletion strains, locus YJR066W, strain TOR1, stronger effect = lower value 0.975 | S. cerevisiae deletion strains, locus YKL009W, strain mrt4, stronger effect = lower value 0.893 | S. cerevisiae deletion strains, locus YKL068W, stronger effect = lower value 1.01 | S. cerevisiae deletion strains, locus YKL085W, strain MDH1 (second series), stronger effect = lower value 0.961 | S. cerevisiae deletion strains, locus YKL085W, strain MDH1, stronger effect = lower value 0.961 | S. cerevisiae deletion strains, locus YKL190W, strain CNB1, stronger effect = lower value 1.01 | S. cerevisiae deletion strains, locus YKR001C, strain vps1, stronger effect = lower value 0.933 | S. cerevisiae deletion strains, locus YKR026C, strain gcn3, stronger effect = lower value 0.994 | S. cerevisiae deletion strains, locus YKR091W, strain srl3, stronger effect = lower value 0.934 | S. cerevisiae deletion strains, locus YLL001W, strain dnm1, stronger effect = lower value 0.949 | S. cerevisiae deletion strains, locus YLR039C, strain RIC1, stronger effect = lower value 0.849 | S. cerevisiae deletion strains, locus YLR058C, strain SHM2, stronger effect = lower value 1 | S. cerevisiae deletion strains, locus YLR102C, strain apc9, stronger effect = lower value 0.989 | S. cerevisiae deletion strains, locus YLR113W, strain HOG1, stronger effect = lower value 0.968 | S. cerevisiae deletion strains, locus YLR262C, strain YPT6, stronger effect = lower value 0.841 | S. cerevisiae deletion strains, locus YLR268W, strain sec22, stronger effect = lower value 0.961 | S. cerevisiae deletion strains, locus YLR342W, strain FKS1 (second series), stronger effect = lower value 0.886 | S. cerevisiae deletion strains, locus YLR370C, strain arc18, stronger effect = lower value 0.92 | S. cerevisiae deletion strains, locus YLR371W, strain rom2, stronger effect = lower value 0.915 | S. cerevisiae deletion strains, locus YLR384C, strain iki3, stronger effect = lower value 0.988 | S. cerevisiae deletion strains, locus YML016C, strain PPZ1, stronger effect = lower value 1.01 | S. cerevisiae deletion strains, locus YML032C, strain rad52, stronger effect = lower value 0.917 | S. cerevisiae deletion strains, locus YML124C, strain tub3, stronger effect = lower value 0.99 | S. cerevisiae deletion strains, locus YMR078C, strain ctf18, stronger effect = lower value 0.998 | S. cerevisiae deletion strains, locus YMR129W, stronger effect = lower value 1.01 | S. cerevisiae deletion strains, locus YMR223W, strain ubp8, stronger effect = lower value 0.952 | S. cerevisiae deletion strains, locus YMR307W, strain GAS1, stronger effect = lower value 0.707 | S. cerevisiae deletion strains, locus YNL067W, strain RPL9B, stronger effect = lower value 0.987 | S. cerevisiae deletion strains, locus YNL183C, strain NPR1, stronger effect = lower value 0.976 | S. cerevisiae deletion strains, locus YNL250W, strain rad50, stronger effect = lower value 0.956 | S. cerevisiae deletion strains, locus YNL271C, strain bni1, stronger effect = lower value 0.938 | S. cerevisiae deletion strains, locus YNL307C, strain MCK1, stronger effect = lower value 0.977 | S. cerevisiae deletion strains, locus YNL322C, strain KRE1 (second series), stronger effect = lower value 0.971 | S. cerevisiae deletion strains, locus YNR049C, strain mso1, stronger effect = lower value 1 | S. cerevisiae deletion strains, locus YOL006C, strain TOP1, stronger effect = lower value 0.982 | S. cerevisiae deletion strains, locus YOL012C, strain htz1 0.706 | S. cerevisiae deletion strains, locus YOL147C, strain pex11, stronger effect = lower value 0.965 | S. cerevisiae deletion strains, locus YOR061W, strain CKA2, stronger effect = lower value 0.958 | S. cerevisiae deletion strains, locus YOR069W, strain VPS5, stronger effect = lower value 0.998 | S. cerevisiae deletion strains, locus YOR080W, strain dia2, stronger effect = lower value 0.967 | S. cerevisiae deletion strains, locus YOR136W, strain idh2, stronger effect = lower value 0.959 | S. cerevisiae deletion strains, locus YOR144C, strain elg1, stronger effect = lower value 0.972 | S. cerevisiae deletion strains, locus YOR184W, strain ser1, stronger effect = lower value 0.9 | S. cerevisiae deletion strains, locus YOR231W, strain MKK1, stronger effect = lower value 0.986 | S. cerevisiae deletion strains, locus YOR316C, strain cot1, stronger effect = lower value 0.987 | S. cerevisiae deletion strains, locus YPL240C, strain hsp82, stronger effect = lower value 0.952 | S. cerevisiae deletion strains, locus YPL241C, strain CIN2, stronger effect = lower value 1.02 | S. cerevisiae deletion strains, locus YPL256C, strain CLN2, stronger effect = lower value 0.969 | S. cerevisiae deletion strains, locus YPR119W, strain clb2, stronger effect = lower value 1 | S. cerevisiae deletion strains, locus YPR141C, strain kar3, stronger effect = lower value 0.991 | S. cerevisiae deletion strains, locus YPR163C, strain tif3, stronger effect = lower value 0.993 | S. cerevisiae deletion strains, locus YPR167C, strain met16, stronger effect = lower value 0.981 | S. cerevisiae deletion strains, strain wtn01, stronger effect = lower value 0.926 | S. cerevisiae strains, strain wild type, stronger effect = lower value 0.965
active: S. cerevisiae deletion strains, locus YKL160W, strain elf1, stronger effect = lower value 0.813 | S. cerevisiae deletion strains, locus YLL026W, stronger effect = lower value 0.747 | S. cerevisiae deletion strains, locus YLL041C, strain sdh2, stronger effect = lower value 0.926 | S. cerevisiae deletion strains, locus YLR027C, strain aat2, stronger effect = lower value 0.781 | S. cerevisiae deletion strains, locus YLR221C, strain rsa3, stronger effect = lower value 0.745 | S. cerevisiae deletion strains, locus YLR258W, strain gsy2, stronger effect = lower value 0.831 | S. cerevisiae deletion strains, locus YLR262C, strain YPT6 (second series), stronger effect = lower value 0.549 | S. cerevisiae deletion strains, locus YLR320W, strain mms22, stronger effect = lower value 0.628 | S. cerevisiae deletion strains, locus YLR330W, strain CHS5, stronger effect = lower value 0.876 | S. cerevisiae deletion strains, locus YLR342W, strain FKS1, stronger effect = lower value 0.861 | S. cerevisiae deletion strains, locus YLR357W, strain rsc2, stronger effect = lower value 0.754 | S. cerevisiae deletion strains, locus YLR418C, strain cdc73, stronger effect = lower value 0.824 | S. cerevisiae deletion strains, locus YML120C, strain ndi1, stronger effect = lower value 0.786 | S. cerevisiae deletion strains, locus YMR058W, strain fet3, stronger effect = lower value 0.891 | S. cerevisiae deletion strains, locus YMR125W, strain sto1, stronger effect = lower value 0.83 | S. cerevisiae deletion strains, locus YMR205C, strain PFK2, stronger effect = lower value 0.697 | S. cerevisiae deletion strains, locus YMR231W, strain pep5, stronger effect = lower value 0.878 | S. cerevisiae deletion strains, locus YNL071W, strain lat1, stronger effect = lower value 0.616 | S. cerevisiae deletion strains, locus YNL209W, strain ssb2, stronger effect = lower value 0.869 | S. cerevisiae deletion strains, locus YNL233W, strain BNI4, stronger effect = lower value 0.83 | S. cerevisiae deletion strains, locus YNL248C, strain rpa49, stronger effect = lower value 0.879 | S. cerevisiae deletion strains, locus YNL298W, strain CLA4, stronger effect = lower value 0.884 | S. cerevisiae deletion strains, locus YNR052C, strain pop2, stronger effect = lower value 0.865 | S. cerevisiae deletion strains, locus YOR001W, strain rrp6, stronger effect = lower value 0.81 | S. cerevisiae deletion strains, locus YOR070C, strain gyp1, stronger effect = lower value 0.813 | S. cerevisiae deletion strains, locus YOR083W, strain WHI5, stronger effect = lower value 0.743 | S. cerevisiae deletion strains, locus YOR106W, strain vam3, stronger effect = lower value 0.713 | S. cerevisiae deletion strains, locus YOR265W, strain rbl2, stronger effect = lower value 0.916 | S. cerevisiae deletion strains, locus YOR270C, strain vph1, stronger effect = lower value 0.618 | S. cerevisiae deletion strains, locus YOR290C, strain snf2, stronger effect = lower value 0.784 | S. cerevisiae deletion strains, locus YPL051W, strain arl3, stronger effect = lower value 0.707 | S. cerevisiae deletion strains, locus YPL078C, strain atp4, stronger effect = lower value 0.837 | S. cerevisiae deletion strains, locus YPL106C, strain sse1, stronger effect = lower value 0.654
